Drawing on PubChem BioAssay (EPA / NIEHS), this text covers AC50 and outcome for three compounds.

What all share (conditions): mRNA level, 48 h; actives raise or lower the signal
Read-out in assay [1]: Interleukin 6 Receptor (IL6R), IL6R (gene 3570)
Briefly: LTEA_HepaRG_IL6R: Life Technologies and Expression Analysis (LTEA) Assay for Interleukin 6 Receptor (IL6R) using HepaRG (AID 2283510).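 On AC50: differentiated human HepaRG liver cells in serum-free induction medium; TaqMan qRT-PCR signal normalized to ACTB GAPDH and POLR2A housekeeping genes.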 The procedure, abridged:
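Concentration-response in human liver HepaRG cells: eight concentrations from 100 uM downward by half-logs, 48 h exposure, 0.5% DMSO vehicle. IL6R mRNA change measured by qRT-PCR and fitted in both directions relative to vehicle.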

Read-out in assay [2]: Potassium channel subfamily K member 1 (KCNK1), KCNK1 (gene 3775)
Briefly: LTEA_HepaRG_KCNK1: Life Technologies and Expression Analysis (LTEA) Assay for Potassium channel subfamily K member 1 (KCNK1) using HepaRG (AID 2283511). The method, boiled down: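 Gain or loss of KCNK1 mRNA is the read-out, quantified by qRT-PCR against three housekeeping genes after 48 h chemical treatment of human HepaRG liver cells. Concentrations ran from 100 uM downward in half-log steps, vehicle 0.5% DMSO.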

Read-out in assay [3]: Keratin 19 (KRT19), KRT19 (gene 3880)
Kind of assay: LTEA_HepaRG_KRT19: Life Technologies and Expression Analysis (LTEA) Assay for Keratin 19 (KRT19) using HepaRG (AID 2283512). The method, boiled down:
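Readout is qRT-PCR of KRT19 mRNA, normalized to ACTB, GAPDH and POLR2A, from HepaRG cells treated 48 h with eight-point half-log dilutions topping at 100 uM. Activity in either direction is scored relative to 0.5% DMSO vehicle.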

Read-out in assay [4]: JUN Transcription Factor, JUN (gene 3725)
Briefly: LTEA_HepaRG_JUN: Life Technologies and Expression Analysis (LTEA) Assay for JUN Transcription Factor using HepaRG (AID 2283513). The procedure, abridged: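 Human HepaRG liver cells receive test chemicals in 0.5% DMSO for 48 h across an eight-point range topping at 100 uM. Expression changes in JUN are scored in both directions against the DMSO vehicle.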

Read-out in assay [5]: Lipase C (LIPC), LIPC (gene 3990)
Briefly: LTEA_HepaRG_LIPC: Life Technologies and Expression Analysis (LTEA) Assay for Lipase C (LIPC) using HepaRG (AID 2283514). The procedure, abridged: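 Read-out is LIPC transcript level by TaqMan qRT-PCR, normalized to three housekeeping genes, after 48 h chemical treatment of human HepaRG liver cells. Curves span eight concentrations topping at 100 uM; activity in either direction scored relative to 0.5% DMSO.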

Read-out in assay [6]: Lipoprotein lipase (LPL), LPL (gene 4023)
Kind of assay: LTEA_HepaRG_LPL: Life Technologies and Expression Analysis (LTEA) Assay for Lipoprotein lipase (LPL) using HepaRG (AID 2283515). The method, boiled down: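 Read-out is LPL transcript level by qRT-PCR, normalized to three housekeeping genes and fitted bidirectionally against the DMSO control. Human HepaRG cells received chemicals for 48 h at up to 100 uM.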

Read-out in assay [7]: MicroRNA 122 (MIR122), gene 406906
Kind of assay: LTEA_HepaRG_MIR122: Life Technologies and Expression Analysis (LTEA) Assay for MicroRNA 122 (MIR122) using HepaRG (AID 2283516). Further: the transcript read is the microRNA miR-122. The method, boiled down: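 HepaRG, 48 h exposure, 8-pt half-log from 100 uM, 0.5% DMSO; TaqMan qRT-PCR; bidirectional fit vs DMSO.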

Read-out in assay [8]: matrix metalloproteinase-10 (MMP10), MMP10 (gene 4319)
Briefly: LTEA_HepaRG_MMP10: Life Technologies and Expression Analysis (LTEA) Assay for matrix metalloproteinase-10 (MMP10) using HepaRG (AID 2283517). The procedure, abridged: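 Gain or loss of MMP10 mRNA is fitted relative to the 0.5% DMSO vehicle. The human hepatic line HepaRG receives a 48-hour serum-free exposure, in duplicate, with a maximum concentration of 100 uM.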

Read-out in another assay: MYC, MYC (gene 4609)
Kind of assay: LTEA_HepaRG_MYC: Life Technologies and Expression Analysis (LTEA) Assay for MYC using HepaRG (AID 2283518). The method, boiled down:
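Expression changes were scored by TaqMan qRT-PCR with ACTB, GAPDH and POLR2A normalization. Cultures in serum-free induction medium received duplicate 8-point concentration series, highest 100 uM, for 48 h; DMSO (0.5%) served as baseline.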

Read-out in assay [9]: matrix metalloproteinase-3 (MMP3), MMP3 (gene 4314)
Briefly: LTEA_HepaRG_MMP3: Life Technologies and Expression Analysis (LTEA) Assay for matrix metalloproteinase-3 (MMP3) using HepaRG (AID 2283519). The procedure, abridged: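 HepaRG, human; 48 h dosing, 8 conc. (max 100 uM, half-log), duplicate, 0.5% DMSO. Readout: MMP3 transcript by Fluidigm TaqMan qRT-PCR, ACTB/GAPDH/POLR2A-normalised. Gain or loss fitted vs DMSO.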

Read-out in assay [10]: Nuclear factor NF-kappa-B p105 subunit (Homo sapiens) (UniProt P19838)
Briefly: LTEA_HepaRG_NFKB1: Life Technologies and Expression Analysis (LTEA) Assay for Nuclear Factor Kappa B Subunit 1 (NFKB1) using HepaRG (AID 2283521).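 On outcome: differentiated human HepaRG liver cells in serum-free induction medium.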 The method, boiled down:
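NFKB1 transcript was measured by TaqMan qRT-PCR on Fluidigm arrays, normalised to three housekeeping genes and fitted in both directions against 0.5% DMSO. HepaRG cells were dosed in duplicate for 48 h in serum-free induction medium, eight half-log steps from 100 uM.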

Read-out in assay [11]: Protein phosphatase 2A (PPP2R4), PTPA (gene 5524)
Briefly: LTEA_HepaRG_PPP2R4: Life Technologies and Expression Analysis (LTEA) Assay for Protein phosphatase 2A (PPP2R4) using HepaRG (AID 2283522). The method, boiled down:
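Gene-expression endpoint in HepaRG hepatic cells: 48 h treatment across eight half-log concentrations up to 100 uM in 0.5% DMSO. PPP2R4 mRNA by qRT-PCR, normalized to three endogenous control genes.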

Read-out in assay [12]: Phosphatase and tensin (PTEN), PTEN (gene 5728)
Briefly: LTEA_HepaRG_PTEN: Life Technologies and Expression Analysis (LTEA) Assay for Phosphatase and tensin (PTEN) using HepaRG (AID 2283523). The method, boiled down:
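Read-out is PTEN transcript level by multiplexed TaqMan qRT-PCR after 48 h chemical treatment of human HepaRG cultures in serum-free induction medium. Concentrations spanned 100 uM downward in half-log steps, 0.5% DMSO throughout; activity fitted in both directions against vehicle.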

Read-out in assay [13]: solute carrier (SLC22A1), SLC22A1 (gene 6580)
Kind of assay: LTEA_HepaRG_SLC22A1: Life Technologies and Expression Analysis (LTEA) Assay for solute carrier (SLC22A1) using HepaRG (AID 2283524).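 On AC50: differentiated human HepaRG liver cells in serum-free induction medium.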 The procedure, abridged:
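HepaRG (human liver line), 48 h dosing in serum-free induction medium; 8 conc., half-log down from 100 uM, 0.5% DMSO vehicle, duplicates. Endpoint: SLC22A1 mRNA, qRT-PCR, housekeeping-normalized; gain/loss fit vs DMSO.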

Read-out in assay [14]: NAD(P)H dehydrogenase [quinone] 1 (NQO1), NQO1 (gene 1728)
Kind of assay: LTEA_HepaRG_NQO1: Life Technologies and Expression Analysis (LTEA) Assay for NAD(P)H dehydrogenase [quinone] 1 (NQO1) using HepaRG (AID 2283526). The method, boiled down:
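Human HepaRG hepatic cells received chemicals for 48 h in serum-free induction medium with 0.5% DMSO, up to 100 uM. Expression was assessed by TaqMan qRT-PCR against housekeeping controls and fitted bidirectionally against DMSO.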

Read-out in assay [15]: Nuclear factor erythroid 2-related factor 2 (Homo sapiens) (UniProt Q16236)
Briefly: LTEA_HepaRG_NFE2L2: Life Technologies and Expression Analysis (LTEA) Assay for Nuclear factor erythroid 2-related factor 2 (NFE2L2) Transcription Factor using HepaRG (AID 2283527). The method, boiled down:
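Transcript level of NFE2L2 is the read-out, measured by microfluidic TaqMan qRT-PCR and normalized to three housekeeping genes. Human HepaRG cultures received test chemical for 48 h at up to 100 uM in half-log steps. Gain or loss of signal is fitted relative to 0.5% DMSO.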

Read-out in assay [16]: succinate dehydrogenase complex iron sulfur subunit B (SDHB), SDHB (gene 6390)
Kind of assay: LTEA_HepaRG_SDHB: Life Technologies and Expression Analysis (LTEA) Assay for succinate dehydrogenase complex iron sulfur subunit B (SDHB) using HepaRG (AID 2283528). The method, boiled down: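 SDHB transcript level read by TaqMan qRT-PCR, housekeeping-normalised (ACTB, GAPDH, POLR2A), after 48 h chemical treatment of plated HepaRG cells; eight concentrations top 100 uM, half-log steps, 0.5% DMSO, duplicates; fitted both directions against DMSO.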

Read-out in assay [17]: Signal transducer and activator of transcription 3 (Homo sapiens) (UniProt P40763)
Kind of assay: LTEA_HepaRG_STAT3: Life Technologies and Expression Analysis (LTEA) Assay for Signal transducer and activator of transcription (STAT3) using HepaRG (AID 2283529). The method, boiled down:
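Read-out is STAT3 mRNA level by qRT-PCR, normalized to three housekeeping genes, in human HepaRG liver cells treated for 48 h. Concentrations ran from 100 uM downward in half-log steps; curves were fitted for gain or loss relative to 0.5% DMSO.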

Read-out in assay [18]: Paternally Expressed 10 (PEG10), PEG10 (gene 23089)
Kind of assay: LTEA_HepaRG_PEG10: Life Technologies and Expression Analysis (LTEA) Assay for Paternally Expressed 10 (PEG10) using HepaRG (AID 2283520). The method, boiled down:
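Chemicals tested on HepaRG cells for 48 h, highest concentration 100 uM. PEG10 expression assessed by qRT-PCR relative to DMSO control.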

Read-out in assay [19]: Pyruvate Dehydrogenase Kinase 4 (PDK4), PDK4 (gene 5166)
Kind of assay: LTEA_HepaRG_PDK4: Life Technologies and Expression Analysis (LTEA) Assay for Pyruvate Dehydrogenase Kinase 4 (PDK4) using HepaRG (AID 2283525). The method, boiled down:
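In this multiplexed human HepaRG expression assay, cells are treated 48 h with test chemicals across an eight-point range starting at 100 uM. PDK4 mRNA changes, normalized to ACTB/GAPDH/POLR2A, are fitted in both directions relative to vehicle.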

SMILES strings stand for the structures. Calls of active or inactive are those of the source. How the source made its calls: active means hit-call score of the fitted dose curve at least 0.9, where 1 is the maximum; inactive means score below 0.9.

Signal transducer and activator of transcription 3 (Homo sapiens), sequence (P40763 whole entry, looked up): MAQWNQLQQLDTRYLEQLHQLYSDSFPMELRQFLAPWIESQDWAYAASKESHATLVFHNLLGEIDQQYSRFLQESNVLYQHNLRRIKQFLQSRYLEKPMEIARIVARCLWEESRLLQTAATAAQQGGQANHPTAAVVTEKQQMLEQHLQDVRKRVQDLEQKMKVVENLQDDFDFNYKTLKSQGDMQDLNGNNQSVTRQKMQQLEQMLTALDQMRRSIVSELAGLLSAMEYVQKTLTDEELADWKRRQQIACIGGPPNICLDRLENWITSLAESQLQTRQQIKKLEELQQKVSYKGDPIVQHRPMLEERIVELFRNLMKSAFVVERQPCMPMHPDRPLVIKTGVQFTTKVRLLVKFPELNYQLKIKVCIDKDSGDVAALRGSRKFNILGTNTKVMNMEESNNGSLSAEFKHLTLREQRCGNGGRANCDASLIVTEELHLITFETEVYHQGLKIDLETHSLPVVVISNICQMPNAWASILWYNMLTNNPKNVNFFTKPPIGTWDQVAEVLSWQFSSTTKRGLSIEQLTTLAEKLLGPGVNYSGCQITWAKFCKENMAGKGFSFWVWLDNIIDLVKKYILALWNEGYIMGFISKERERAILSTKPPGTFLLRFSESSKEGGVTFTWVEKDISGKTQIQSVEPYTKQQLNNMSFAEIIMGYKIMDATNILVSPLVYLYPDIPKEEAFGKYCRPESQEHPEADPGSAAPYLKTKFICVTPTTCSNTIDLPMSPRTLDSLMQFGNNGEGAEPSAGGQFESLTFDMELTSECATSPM
Nuclear factor erythroid 2-related factor 2 (Homo sapiens), sequence (Q16236 whole entry, looked up): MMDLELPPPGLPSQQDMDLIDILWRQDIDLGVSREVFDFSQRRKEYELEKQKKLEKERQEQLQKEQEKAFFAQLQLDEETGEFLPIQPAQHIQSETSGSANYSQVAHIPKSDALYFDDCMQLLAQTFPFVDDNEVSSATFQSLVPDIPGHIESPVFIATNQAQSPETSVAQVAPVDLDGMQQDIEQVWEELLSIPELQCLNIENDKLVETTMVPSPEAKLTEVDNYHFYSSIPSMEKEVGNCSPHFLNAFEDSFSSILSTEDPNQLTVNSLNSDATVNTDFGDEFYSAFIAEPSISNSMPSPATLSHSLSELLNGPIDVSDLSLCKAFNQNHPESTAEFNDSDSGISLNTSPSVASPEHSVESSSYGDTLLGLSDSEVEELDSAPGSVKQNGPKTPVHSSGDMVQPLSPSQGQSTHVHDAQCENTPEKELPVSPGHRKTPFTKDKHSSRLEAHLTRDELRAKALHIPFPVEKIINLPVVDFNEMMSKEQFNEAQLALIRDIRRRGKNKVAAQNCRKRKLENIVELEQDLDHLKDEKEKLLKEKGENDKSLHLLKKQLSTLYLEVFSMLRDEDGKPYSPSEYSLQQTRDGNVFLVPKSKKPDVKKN
Nuclear factor NF-kappa-B p105 subunit (Homo sapiens), sequence (P19838 whole entry, looked up): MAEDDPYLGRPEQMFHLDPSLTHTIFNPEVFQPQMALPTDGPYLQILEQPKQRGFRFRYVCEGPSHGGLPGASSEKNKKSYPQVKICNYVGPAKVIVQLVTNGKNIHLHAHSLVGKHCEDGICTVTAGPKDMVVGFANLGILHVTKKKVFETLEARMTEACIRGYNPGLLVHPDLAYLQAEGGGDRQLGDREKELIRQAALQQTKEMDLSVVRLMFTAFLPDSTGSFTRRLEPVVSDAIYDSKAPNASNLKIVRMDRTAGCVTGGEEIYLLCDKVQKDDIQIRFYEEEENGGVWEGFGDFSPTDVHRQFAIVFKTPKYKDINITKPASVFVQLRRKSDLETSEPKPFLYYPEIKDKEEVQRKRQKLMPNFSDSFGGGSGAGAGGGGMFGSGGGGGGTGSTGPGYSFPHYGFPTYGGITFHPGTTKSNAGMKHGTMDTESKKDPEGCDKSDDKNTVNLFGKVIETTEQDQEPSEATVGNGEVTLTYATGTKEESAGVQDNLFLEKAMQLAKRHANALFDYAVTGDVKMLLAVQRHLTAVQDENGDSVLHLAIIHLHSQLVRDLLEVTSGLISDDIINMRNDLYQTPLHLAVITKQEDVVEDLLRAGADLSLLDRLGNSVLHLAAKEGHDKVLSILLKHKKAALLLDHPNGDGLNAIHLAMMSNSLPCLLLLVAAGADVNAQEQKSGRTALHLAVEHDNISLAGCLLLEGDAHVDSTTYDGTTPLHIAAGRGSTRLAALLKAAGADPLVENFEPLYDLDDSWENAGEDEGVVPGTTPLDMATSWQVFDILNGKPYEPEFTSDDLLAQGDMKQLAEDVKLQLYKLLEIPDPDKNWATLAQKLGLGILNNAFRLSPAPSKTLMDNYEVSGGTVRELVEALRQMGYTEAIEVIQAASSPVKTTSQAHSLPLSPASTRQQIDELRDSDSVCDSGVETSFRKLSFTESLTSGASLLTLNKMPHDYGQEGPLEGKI

On to `CCOCN(C(=O)CCl)c1c(C)cccc1CC`, for which the AC50 in assay [1] was 50 µM (active); in assay [5], 88.4 µM (active); in assay [7], 50 µM (active); in assay [10] it was 0.338 µM (active); in [13] it was 81.1 µM (active). Besides, the outcome in assay [2] is “inactive”; in assay [3] it was “inactive”; in [4], “inactive”; in assay [6], “inactive”; in [8] it was “inactive”; in the assay with MYC, MYC (gene 4609) it was “inactive”. Besides, the result in assay [9], in assay [11], in [12], in assay [14], in assay [15] and in [16] was inactive. In addition, the call in assay [17] was inactive.

On to `O=S1OCC2C(CO1)C1(Cl)C(Cl)=C(Cl)C2(Cl)C1(Cl)Cl` (centres undefined), for which the AC50 in assay [1] is 11.4 µM (active); in [5], 62.7 µM (active); in [6], 87.5 µM (active); in assay [7], 89.1 µM (active); in the assay with MYC, MYC (gene 4609), 77.5 µM (active); in [13], 63 µM (active). Also, the compound was called inactive in [2], in assay [3], in assay [8], in assay [9], in assay [18] and in [10]. Moreover, the compound was classed as inactive in [11], in assay [12], in assay [14], in [15], in assay [16] and in assay [17].

Take `COP(=S)(OC)Oc1ccc(SC)c(C)c1`: the outcome in assay [1], in assay [2], in [3], in [5], in assay [6] and in assay [7] was inactive. In addition, the outcome in assay [8] was “inactive”; with MYC, MYC (gene 4609), “inactive”; in assay [10] it was “inactive”; in [11], “inactive”; in assay [12] it was “inactive”; in [13] it was “inactive”. The outcome in assay [19], in [14], in assay [15], in assay [16] and in assay [17] was inactive. In addition, in assay [9], the AC50 is 50 µM (active).

The AC50 is the midpoint of the concentration-response curve, whichever way the signal moves.
